This note sets out measurements from PubChem BioAssay (Tox21).

Results filed as inconclusive are left out. Calls of active or inactive are those of the source. Unless noted, the call rests on the fitted dose curve.

Assay [1] is described as follows: Nuclear factor erythroid 2-related factor 2/antioxidant responsive element (Nrf2/ARE) small molecule agonists: qHTS cell viability counter screen in human keratinocytes (AID 1919968; active means well fitted curve in the direction sought with a large enough effect in the repeat runs; an effect the other way counts as inactive or inconclusive; further: nearly all actives have a fitted effect of over 55% in size; further: potency means the concentration at half of the fitted maximal effect). The gist of the method:
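Measured as CellTiter-Fluor fluorescence, this readout tracks cytotoxicity in the same wells as the ARE-luciferase screen. HaCaT reporter cells (1,500/well) received compounds after a 5 h pre-incubation and were exposed for 23 h.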
(qHTS replaces the single test concentration by a dilution series.)

The target of assay [2] is Gonadotropin-releasing hormone receptor (Homo sapiens) (UniProt P30968). The assay can be described thus: Human gonadotropin-releasing hormone receptor (GnRHR) small molecule agonists, calcium flux assay in GnRHR-HEK293 cells (AID 1920063). Further: nearly all actives have a fitted effect of over 35% in size. In outline:
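Fluorescence kinetics (480 nm excitation, 540 nm emission; 3 min, 1 s steps) report calcium mobilisation in human GnRHR-HEK293 cells in agonist mode. Dye incubation: 1 h, 37 C.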
A general note: A change in cytosolic calcium serves as a functional read-out for many receptors and channels.

Assay [3] deals with KiSS-1 receptor (Homo sapiens) (UniProt Q969F8). Briefly: Human kisspeptin (KISS1R) small molecule agonists, calcium flux assay in KISS1R-HEK293 cells (AID 1920064; active means well fitted curve in the direction sought with a large enough effect in the repeat runs; an effect the other way counts as inactive or inconclusive). The gist of the method:
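Measures KISS1R agonism through calcium-sensitive dye fluorescence in stably transfected HEK293 cells, read for 3 min after pin-tool compound delivery; 15-point titrations in triplicate.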

Assay [4] can be described thus: G protein-coupled receptor (GPCR) small molecule agonists, calcium flux assay: HEK293 wild type cell line counter screen (AID 1920065). In outline:
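Readout: fluorescence at 480 nm excitation/540 nm emission, sampled at 1 s intervals for 3 min. Cells had been cultured 18 h, then dye-loaded 1 h at 37 C before compound or ATP addition.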

Assay [5] can be described thus: p53 small molecule agonists, cell-based qHTS assay with human liver microsomes (AID 1963577).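 Further: p53 response element beta-lactamase reporter cells with liver microsomes plus NADPH.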 The gist of the method: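 16 h, 37 C exposure of p53RE-bla cells to compounds with human liver microsomes and NADPH (0.5 mg/mL final each); detection via LiveBLAzer mixture, 2 h dark at room temperature.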
Assay [6] can be described thus: p53 small molecule agonists, cell-based qHTS assay with rat liver microsomes (AID 1963578). In outline: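 With rat liver microsomes and NADPH present (0.5 mg/mL final each), p53RE-bla cells are treated with compound for 16 h at 37 C. LiveBLAzer detection mixture is then applied for 2 h at room temperature in the dark.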
The nature of assay [7]: p53 small molecule agonists, cell-based qHTS assay with human liver microsomes: qHTS cell viability counter screen (AID 1963579). Further: nearly all actives have a fitted effect of over 45% in size. The gist of the method:
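In this multiplexed counter screen, the reporter plates were subsequently treated with CellTiter-Glo so that cell viability, reflected by luminescence, could be recorded for p53RE-bla cells dosed 16 h with compounds under microsomal activation (HLM and NADPH).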

The nature of assay [8]: p53 small molecule agonists, cell-based qHTS assay with rat liver microsomes: qHTS cell viability counter screen (AID 1963580). Further: nearly all actives have a fitted effect of over 45% in size. The gist of the method: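 p53RE-bla HCT-116 cells were exposed 16 h at 37 C to compounds with rat liver microsomes (0.5 mg/mL) and NADPH (0.5 mg/mL). Viability was measured in the same wells as ATP content by CellTiter-Glo luminescence.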
Assay [9] in a line: p53 small molecule agonists, cell-based qHTS assay: qHTS cell viability counter screen (AID 1963581). Further: nearly all actives have a fitted effect of over 45% in size. The gist of the method:
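In the same plates used for the p53 bla reporter, HCT-116 cells given compounds for 16 h at 37 C received CellTiter-Glo; luminescence was recorded 30 min later at room temperature.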

A short description of assay [10]: p53 small molecule agonists, cell-based qHTS assay (AID 1963582; active means well fitted activation curve with a large enough effect in the signal ratio in the repeat runs, not every such curve was filed as active; the % refers to the signal ratio). In outline:
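Compounds are pin-transferred in DMSO onto p53RE-bla cells and incubated 16 h at 37 C. The B/G FRET beta-lactamase substrate is then applied for 2 h at RT and fluorescence recorded.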

The target in assay [11] is 5-hydroxytryptamine receptor 2A (Homo sapiens) (UniProt P28223). Briefly: 5-hydroxytryptamine receptor 2A (HTR2A) small molecule antagonists, cell-based qHTS assay (AID 1963586). Further: nearly all actives have a fitted effect of over 45% in size. The gist of the method:
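Antagonist-mode intracellular calcium assay: DOI (4 nM) added after 5 min compound pre-incubation at room temperature to dye-loaded HTR2A-CHO cells. Fluorescence followed for 3 min, sampled every second.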

Assay [12] shares this target. Briefly: 5-hydroxytryptamine receptor 2A (HTR2A) small molecule agonists, cell-based qHTS assay (AID 1963587). Further: nearly all actives have a fitted effect of over 30% in size. In outline: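 CHO cells stably expressing human HTR2A, plated 18 h, loaded with calcium dye 1 h at 37 C. Agonist mode: compounds added and intracellular calcium fluorescence recorded kinetically for 2 min at 1 sec intervals.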
Assay [13] deals with Muscarinic acetylcholine receptor M1 (Homo sapiens) (UniProt P11229). Briefly: Cholinergic receptor muscarinic 1 (CHRM1) small molecule antagonists, cell-based qHTS assay (AID 1963588). Further: nearly all actives have a fitted effect of over 40% in size. The gist of the method:
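CHRM1-CHO calcium-flux assay, antagonist mode. Cells were seeded 18 h, dye-loaded 1 h at 37 C and given compound for 5 min at RT, then acetylcholine was added at 50nM. FDSS fluorescence was read 3 min; 15 concentrations, three runs.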

A short description of assay [14]: cAMP Responsive Elements (CRE) small molecule agonists, cell-based qHTS assay (AID 1963590). Further: potency means the concentration at half of the fitted maximal effect. In outline:
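Cell line: CRE-bla HEK 293T; medium DMEM/10% dialyzed FBS/0.1 mM NEAA/1 mM pyruvate/25 mM HEPES; 3 h compound exposure; beta-lactamase FRET readout after 2 h substrate loading at RT.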

A short description of assay [15]: cAMP Responsive Elements (CRE) small molecule antagonists, cell-based qHTS assay (AID 1963591; active means well fitted inhibition curve with a large enough effect in the signal ratio in the repeat runs, not every such curve was filed as active; the % refers to the signal ratio). The gist of the method: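 Inhibition of NKH477-driven (0.25 uM final) CRE-beta-lactamase signal in HEK293T cells, 3 h compound exposure at 37 °C, detected by FRET substrate fluorescence.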
The target of assay [16] is Beta-2 adrenergic receptor (Homo sapiens) (UniProt P07550). The assay can be described thus: Adrenergic beta2 receptor (ADRB2) small molecule antagonists, cell-based qHTS assay (AID 1963592). Further: series mostly up to about 92 µM; nearly all actives have a fitted effect of over 50% in size. The gist of the method: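 Cells (CHO, stable ADRB2 overexpression) incubated 18-20hr at 37C; compounds added from DMSO; agonist mix (1nM isoproterenol, 100uM IBMX, 25uM Ro-20-1724) added; 0.5hr RT; d2-cAMP and anti-cAMP-cryptate added; 1hr RT; 665/615 nm read.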

Assay [17] has as its target D(2) dopamine receptor (Homo sapiens) (UniProt P14416). Briefly: Dopamine D2 receptor (DRD2) small molecule antagonists, cell-based qHTS assay (AID 1963595; active means well fitted inhibition curve with a large enough effect in the signal ratio in the repeat runs, with a control signal flat; the % refers to the signal ratio; further: potency means the concentration at half of the fitted maximal effect). The gist of the method:
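Antagonist mode in DRD2-HEK293 cells: after compound addition with 0.1 mM Ro20-1724, cells received quinpirole (12 nM) and NKH477 (200 nM) for 30 min at room temperature; HTRF cAMP read after 1 h detection.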

Assay [18] addresses Muscarinic acetylcholine receptor M1 (Homo sapiens) (UniProt P11229). The assay can be described thus: Cholinergic receptor muscarinic 1 (CHRM1) small molecule agonists, cell-based qHTS assay (AID 1963589). Further: nearly all actives have a fitted effect of over 35% in size. The gist of the method: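 Each compound was tested at 15 concentrations across three independent runs on dye-loaded CHO cells stably expressing human CHRM1, reading intracellular calcium fluorescence kinetically at 1 sec intervals.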

Assay [19] deals with D(2) dopamine receptor (Homo sapiens) (UniProt P14416). Briefly: Dopamine D2 receptor (DRD2) small molecule agonists, cell-based qHTS assay (AID 1963594). Further: nearly all actives have a fitted effect of over 35% in size. Further: potency means the concentration at half of the fitted maximal effect. In outline: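 HEK293 cells stably expressing human DRD2, pre-treated with PDE inhibitor Ro20-1724 (0.1 mM final) and compound 10 min at room temperature, then stimulated with NKH477 (200nM […]) for 30 min. cAMP read by HTRF (665/620 nm).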

Assay [20] in a line: Nuclear factor erythroid 2-related factor 2/antioxidant responsive element (Nrf2/ARE) small molecule agonists: luciferase reporter gene qHTS assay in human keratinocytes (AID 1919969). Further: nearly all actives have a fitted effect of over 35% in size. Further: potency means the concentration at half of the fitted maximal effect. Background: In a reporter assay the amount or activity of a reporter protein is the signal.

Sequence of 5-hydroxytryptamine receptor 2A (Homo sapiens) (P28223 whole entry, looked up): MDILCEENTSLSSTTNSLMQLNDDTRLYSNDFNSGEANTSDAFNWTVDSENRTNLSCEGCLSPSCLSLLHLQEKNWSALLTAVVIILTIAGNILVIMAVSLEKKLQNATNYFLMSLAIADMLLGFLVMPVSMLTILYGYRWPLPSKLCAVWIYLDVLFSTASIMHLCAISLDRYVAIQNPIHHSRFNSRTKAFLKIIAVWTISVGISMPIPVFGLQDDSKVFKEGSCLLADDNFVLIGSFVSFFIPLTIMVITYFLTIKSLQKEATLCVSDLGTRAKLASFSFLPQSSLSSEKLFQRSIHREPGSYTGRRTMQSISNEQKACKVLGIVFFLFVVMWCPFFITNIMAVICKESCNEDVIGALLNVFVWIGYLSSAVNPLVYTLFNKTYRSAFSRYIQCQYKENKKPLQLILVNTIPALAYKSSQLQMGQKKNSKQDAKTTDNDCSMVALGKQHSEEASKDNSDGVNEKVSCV
Sequence of Muscarinic acetylcholine receptor M1 (Homo sapiens) (P11229 whole entry, looked up): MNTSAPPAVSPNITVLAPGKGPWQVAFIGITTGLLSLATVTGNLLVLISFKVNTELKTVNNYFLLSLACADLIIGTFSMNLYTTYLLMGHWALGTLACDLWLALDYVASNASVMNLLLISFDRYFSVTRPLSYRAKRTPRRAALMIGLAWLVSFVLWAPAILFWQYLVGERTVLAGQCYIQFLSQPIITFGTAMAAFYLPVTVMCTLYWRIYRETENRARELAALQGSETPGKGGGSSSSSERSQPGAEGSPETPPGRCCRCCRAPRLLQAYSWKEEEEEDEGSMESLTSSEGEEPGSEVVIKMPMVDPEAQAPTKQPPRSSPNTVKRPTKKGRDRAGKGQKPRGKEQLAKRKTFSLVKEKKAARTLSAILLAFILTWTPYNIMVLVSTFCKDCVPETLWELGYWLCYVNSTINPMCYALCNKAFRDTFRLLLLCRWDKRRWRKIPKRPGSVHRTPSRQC
Sequence of KiSS-1 receptor (Homo sapiens) (Q969F8 whole entry, looked up): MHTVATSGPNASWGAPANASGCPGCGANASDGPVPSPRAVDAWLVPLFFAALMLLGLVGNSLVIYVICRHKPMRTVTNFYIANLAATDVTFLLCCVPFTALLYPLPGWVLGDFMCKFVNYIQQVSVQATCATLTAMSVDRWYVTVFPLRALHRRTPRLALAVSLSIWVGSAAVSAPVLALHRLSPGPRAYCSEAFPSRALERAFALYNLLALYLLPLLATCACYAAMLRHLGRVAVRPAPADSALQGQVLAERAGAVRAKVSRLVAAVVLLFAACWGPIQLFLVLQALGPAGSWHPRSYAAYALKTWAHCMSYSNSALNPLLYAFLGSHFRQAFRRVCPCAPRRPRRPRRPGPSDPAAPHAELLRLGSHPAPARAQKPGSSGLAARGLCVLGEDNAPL
Sequence of D(2) dopamine receptor (Homo sapiens) (P14416 whole entry, looked up): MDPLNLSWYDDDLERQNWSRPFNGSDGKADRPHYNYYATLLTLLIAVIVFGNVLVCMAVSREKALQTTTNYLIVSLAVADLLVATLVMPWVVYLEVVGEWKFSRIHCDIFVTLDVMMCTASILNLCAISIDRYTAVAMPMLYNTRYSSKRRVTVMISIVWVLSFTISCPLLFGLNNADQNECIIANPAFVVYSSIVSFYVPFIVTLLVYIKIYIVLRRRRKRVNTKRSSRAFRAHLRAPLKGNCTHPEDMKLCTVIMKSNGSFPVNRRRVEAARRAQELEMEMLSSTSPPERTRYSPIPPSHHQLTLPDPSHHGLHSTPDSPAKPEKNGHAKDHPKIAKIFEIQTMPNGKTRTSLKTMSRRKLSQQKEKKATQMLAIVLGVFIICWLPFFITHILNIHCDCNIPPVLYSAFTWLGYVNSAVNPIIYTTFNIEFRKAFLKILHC
Sequence of Beta-2 adrenergic receptor (Homo sapiens) (P07550 whole entry, looked up): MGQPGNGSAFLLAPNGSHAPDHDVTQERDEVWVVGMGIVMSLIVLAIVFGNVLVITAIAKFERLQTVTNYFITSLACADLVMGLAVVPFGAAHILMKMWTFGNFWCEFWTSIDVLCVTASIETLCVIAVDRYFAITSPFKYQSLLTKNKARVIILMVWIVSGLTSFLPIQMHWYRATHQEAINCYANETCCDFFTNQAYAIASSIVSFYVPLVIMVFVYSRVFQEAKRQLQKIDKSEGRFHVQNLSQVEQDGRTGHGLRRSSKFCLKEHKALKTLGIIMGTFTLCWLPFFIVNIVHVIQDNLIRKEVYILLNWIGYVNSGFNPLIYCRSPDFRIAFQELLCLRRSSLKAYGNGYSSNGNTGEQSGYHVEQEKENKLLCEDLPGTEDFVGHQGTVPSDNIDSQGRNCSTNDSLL
Sequence of Gonadotropin-releasing hormone receptor (Homo sapiens) (P30968 whole entry, looked up): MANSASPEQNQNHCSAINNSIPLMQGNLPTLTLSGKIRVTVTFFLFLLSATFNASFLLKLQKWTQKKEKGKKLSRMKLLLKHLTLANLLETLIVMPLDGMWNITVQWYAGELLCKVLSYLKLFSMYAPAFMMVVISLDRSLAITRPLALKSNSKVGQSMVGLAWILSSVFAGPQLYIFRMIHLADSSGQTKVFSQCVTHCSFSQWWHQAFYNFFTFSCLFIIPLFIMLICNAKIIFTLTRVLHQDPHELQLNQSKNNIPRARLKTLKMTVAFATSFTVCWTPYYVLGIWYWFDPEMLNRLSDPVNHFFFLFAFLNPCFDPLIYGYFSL

As to `CC(C)=CCC/C(C)=C\C#N`, the Potency entry in [1], in [2], in [5], in assay [6], in assay [7] and in assay [8] was “inactive” each time. The Potency entry in assay [9], in [10], in assay [11], in assay [12], in assay [13] and in [14] was “inactive” in each case. Besides, the Potency result in assay [15], in assay [16] and in assay [17] was “inactive” throughout. Moreover, the outcome in [3] and in assay [4] was inactive.

With `CC1=CC(=O)CC(C)(C)C1=O`, the Potency result in assay [1], in [2], in assay [5], in assay [6], in [7] and in [8] was “inactive” each time. Besides, the Potency entry in assay [9], in [10], in [18], in assay [14], in assay [15] and in assay [16] was “inactive” in each case. Further, the Potency result in [19] and in assay [17] was “inactive” each time. The outcome in assay [3] and in assay [4] was inactive.

With `CCOC(=O)CC(C)O` (stereo not given), the Potency result in [1], in [2], in [5], in assay [6], in assay [7] and in assay [8] was “inactive” in each case. In addition, the Potency entry in assay [9], in [11], in assay [12], in [13], in assay [18] and in assay [14] was “inactive” in each case. Further, the Potency result in [15], in assay [16], in assay [19] and in [17] was “inactive” throughout. Also, the result in assay [3] and in assay [4] was inactive.

As to `[Cl][Pt-2]([Cl])([Cl])[Cl]`, the Potency entry in assay [1], in assay [2], in assay [5], in [6], in assay [7] and in assay [8] was “inactive” in each case. Also, the Potency result in [9], in assay [11], in [12], in [13], in [18] and in assay [15] was “inactive” each time. For the same compound, the Potency result in assay [16] was “inactive”. Besides, the result in assay [3] and in assay [4] was inactive.

`CN(C)C(=O)C1(N2CCCCC2)CCN(CC[C@@]2(c3ccc(Cl)c(Cl)c3)CN(C(=O)c3ccccc3)CCO2)CC1`: the Potency was 22.7 µM (active) in [1] and 64.1 µM (active) in assay [17]. In addition, the Potency entry in [20], in [5], in assay [6], in assay [7], in [12] and in assay [18] was “inactive” throughout. For the same compound, in assay [16], the Potency result is “inactive”. Moreover, the outcome in assay [4] was inactive.

Take `Clc1nc(C(Cl)(Cl)Cl)c(Cl)c(Cl)c1Cl`: the values for the Potency in assay [1] and in assay [20] were 48.6 µM (active) and 21.7 µM (active), respectively. In addition, the Potency entry in assay [6], in assay [7], in assay [8], in assay [9], in [12] and in assay [13] was “inactive” in each case. The Potency entry in assay [18], in [16], in assay [19] and in assay [17] was “inactive” in each case.

For `Nc1nc(Cl)nc2c1ncn2[C@@H]1O[C@H](CO)[C@@H](O)[C@@H]1F`, the Potency entry in assay [1], in assay [2], in [5], in [6], in [7] and in assay [8] was “inactive” in each case. Also, the Potency entry in [9], in assay [11], in [12], in assay [13], in [18] and in assay [15] was “inactive” each time. Also, the Potency entry in [16] and in assay [17] was “inactive” in each case. Besides, the outcome in assay [3] and in assay [4] was inactive. Further, the values for the Potency in assay [14] and in assay [19] were 29.8 µM (active) and 0.422 µM (active), respectively.

`NC(=O)C1(N2CCCCC2)CCN(CCCC(=O)c2ccc(F)cc2)CC1`: the Potency result in [1], in assay [2], in [5], in [6], in assay [7] and in assay [8] was “inactive” each time. Moreover, the Potency entry in assay [9], in [10], in assay [12], in assay [13], in assay [15] and in assay [16] was “inactive” throughout. Also, the result in assay [3] and in [4] was inactive.
